Rows were chosen to be rich in hits. Some 2.2% of all compounds tested hit in one or more screens of this group.
TRPM1 prom inh = inhibitors of MITF-dependent TRPM1 promoter reporter, primary screen, cell-based, SK-MEL-5, single point, luciferase. SK-MEL-5 TRPM1 promoter luciferase, 24 h. 330,000 tested, 0.83% active. inhibition, % at 12.5 µM;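 active means mean inhibition across replicates of 60% or more, whatever share of single replicates reaches that level; inconclusive means some that reach 60%, reason not given; inactive means mean inhibition across replicates below 60%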
LMP1 NFkB inh = EBV LMP1-driven NF-kappaB luciferase reporter inhibitors, primary screen, cell-based, luminescence, single point; inhibition, % at 12.5 µM; LMP1-induced NF-kappaB luciferase reporter cells; AID 504558, 2011; 350,000 tested, 0.69% active; in the data active means inhibition above about 41%; inconclusive means no clear call, values can overlap the other calls
LGR2 antag = inhibitors of bursicon-induced LGR2 CRE-luciferase signal, primary screen, cell-based, HEK293, CRE-luciferase reporter, bursicon stimulation. inhibition, % at 9.99 µM. bursicon-stimulated, 4 h. 380,000 tested, 0.35% active. Drosophila bursicon receptor LGR2 (rickets);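 active means drop in luminescence signal, shown as inhibition above about 50% in the replicate tests, limit read from the data, passing the limit was not always enough; inconclusive means probably only some replicates passing the limit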;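 further: agonist challenge used bursicon conditioned medium at about half maximal strength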
PAX8 reporter = inhibitors of PAX8-driven TPO luciferase reporter, primary screen, RMG-I cells, single concentration; SteadyGlo, 24 h; inhibition, % at 12.6 µM; 360,000 tested, 1.2% active;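 active means mean replicate inhibition at least 60% with every replicate also reaching 60%; inconclusive means only one of the two criteria is met; inactive means mean below 60% and not all replicates reaching 60%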;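 further: luciferase light reporting Pax8 driven TPO promoter activity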
EWS-Fli inh = EWS/Fli-driven NR0B1 reporter inhibitors, primary screen, A673 cells, NR0B1 luciferase, luminescence, MLPCN library; inhibition, % at 12.6 µM; 350,000 tested, 0.67% active; viability-normalised;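 active means mean inhibition of at least 50% after viability correction, with every replicate also passing that limit; inconclusive means mean reaches 50% but only one of two replicates passes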;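 further: firefly luciferase signal divided by Alamar Blue viability fluorescence both relative to DMSO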
Shn3 3UTR inh = reduction of Shn3 3'UTR firefly luciferase signal, primary screen, Schnurri-3 inhibitor project, cell-based, Clone20 osteoblasts, set 2 | Clone20 osteoblast Shn3 3'UTR firefly luciferase, 24 h | inhibition, % at 12.5 µM | 360,000 tested, 0.52% active | AID 588674, 2011;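 active means mean inhibition of at least 75% with every replicate also reaching 75%; inconclusive means mean inhibition at least 75% but some replicate below; inactive means mean inhibition below 75%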
Of the large screens only hits and unclear results are named; the others gave an inactive call.

Cc1ccc(S(=O)(=O)N(C)C[C@@H]2OCCCC[C@H](C)Oc3ccc(NS(=O)(=O)c4ccccc4)cc3C(=O)N([C@H](C)CO)C[C@@H]2C)cc1	PAX8 reporter 64 (no result: TRPM1 prom inh, LMP1 NFkB inh, Shn3 3UTR inh)
Cc1c(C(=O)OCC2CCCO2)[nH]c2c1C(=O)CC(c1ccco1)C2 (configuration not stated)	none (no result: LGR2 antag, PAX8 reporter, EWS-Fli inh)
COc1cc(C(=O)NC(=S)NNC(=O)c2cnccn2)cc(OC)c1OC	Shn3 3UTR inh 89.4 (no result: EWS-Fli inh)
O=C(NCCCN1CCOCC1)C(=O)N/N=C/c1c2ccccc2cc2ccccc12	PAX8 reporter 72 (no result: EWS-Fli inh)
CC(=O)NC1=C(N(C)C2CCS(=O)(=O)C2)C(=O)c2ccccc2C1=O (configuration not stated)	TRPM1 prom inh 64 (no result: LGR2 antag)
Cc1ccc(S(=O)(=O)Nc2ccc3c(c2)C(=O)N([C@H](C)CO)C[C@@H](C)[C@H](CN(C)Cc2ccc(C(F)(F)F)cc2)OCCCC[C@@H](C)O3)cc1	PAX8 reporter 102 (no result: TRPM1 prom inh, LMP1 NFkB inh, Shn3 3UTR inh)
c1ccc2c(c1)CCN(c1ncnc3c1[nH]c1ccccc13)C2	Shn3 3UTR inh 89.0 (no result: LGR2 antag, PAX8 reporter, EWS-Fli inh)
CCn1c2ccccc2c2cc(NC(=O)C(C)C)ccc21	none (no result: PAX8 reporter, EWS-Fli inh)
Cc1cccc(OC(=O)Cn2c(C(F)(F)F)nc3ccccc32)c1	none (no result: LGR2 antag, PAX8 reporter, EWS-Fli inh)
C[C@@H]1CCCCO[C@H](CN(C)Cc2ccncc2)[C@H](C)CN([C@@H](C)CO)C(=O)c2cc(NC(=O)CCCN(C)C)ccc2O1	none (no result: TRPM1 prom inh, LMP1 NFkB inh, Shn3 3UTR inh)
CCSc1ccc(-c2cc(NC=O)c3ncc(-c4cccc(C(=O)NCCN(C)C)c4)n3c2)cc1	PAX8 reporter 99, EWS-Fli inh inconclusive (no result: TRPM1 prom inh, LMP1 NFkB inh)
O=C(c1ccc(-n2cnnn2)cc1)N1CCOCC1	none (no result: LGR2 antag, PAX8 reporter, EWS-Fli inh)
Cc1ccc(S(=O)(=O)NCC[C@@H]2CC[C@H](NC(=O)Nc3ccccc3F)[C@H](CO)O2)cc1	none (no result: TRPM1 prom inh, LMP1 NFkB inh, Shn3 3UTR inh)
CO[C@@H]1CN(C)C(=O)c2cc(NC(=O)NC(C)C)ccc2OC[C@@H](C)N(S(C)(=O)=O)C[C@@H]1C	none (no result: TRPM1 prom inh, LMP1 NFkB inh, Shn3 3UTR inh)
CC1(C)CC(N2CCN(Cc3ccccc3)CC2)=CC(=[N+]2CCCCC2)C1	TRPM1 prom inh 67, PAX8 reporter 69
N/C(=N\OC(=O)c1ccccc1)c1ccncc1	none
C[C@H]1CCCCO[C@H](CN(C)Cc2ccccc2)[C@@H](C)CN([C@@H](C)CO)C(=O)c2cc(NC(=O)Nc3ccc(C(F)(F)F)cc3)ccc2O1	PAX8 reporter 120 (no result: TRPM1 prom inh, LMP1 NFkB inh, Shn3 3UTR inh)
O=C(c1ccc(Cl)cc1)N1CCN(c2ccnc3cc(Cl)ccc23)CC1	LMP1 NFkB inh 49.6
O=C(Nc1cccc(F)c1)N1CC(=O)N2[C@H](CO)[C@H](c3ccc(-c4ccccc4)cc3)[C@H]2C1	none (no result: TRPM1 prom inh, LMP1 NFkB inh, Shn3 3UTR inh)
CO[C@H]1CN(C)C(=O)c2cc(NC(=O)c3nc4ccccc4s3)ccc2OC[C@H](C)N(Cc2cccnc2)C[C@H]1C	PAX8 reporter 88 (no result: TRPM1 prom inh, LMP1 NFkB inh, Shn3 3UTR inh)
COc1ccc(CN(C)C(=O)c2ccc(OCC(=O)Nc3cccc(C(F)(F)F)c3)c(OC)c2)c(OC)c1	none
CCN(CC(=O)Nc1c(F)cccc1F)C(=O)c1cc(S(=O)(=O)N(C)C)ccc1N1CCCC1	PAX8 reporter 90
CN1C(=O)/C(=C\C(=O)c2cccs2)c2ccccc21	PAX8 reporter 89.1
COc1ccc([Si](C)(C)[C@H]2[C@H](CCO)O[C@@]3(C(=O)N(Cc4ccc(N5CCOC5=O)cc4)c4ccccc43)[C@@H]2C)cc1	PAX8 reporter 107 (no result: TRPM1 prom inh, LMP1 NFkB inh, LGR2 antag, Shn3 3UTR inh)
Cc1c(Cc2ccccc2)sc(NC(=O)/C=C/c2cccc3ccccc23)c1C(N)=O	EWS-Fli inh 60.0
CCCNC(=O)C[C@H]1CC[C@H]2[C@H](COc3ccc(NC(=O)Cc4ccccc4)cc3C(=O)N2C)O1	none (no result: TRPM1 prom inh, LMP1 NFkB inh, Shn3 3UTR inh)
COCC#Cc1ccc([C@@H]2[C@@H](CO)N3CCCCN(Cc4cncnc4)C[C@@H]23)cc1	none (no result: TRPM1 prom inh, LMP1 NFkB inh, Shn3 3UTR inh)
COc1cc(C(=O)O/N=C(\N)c2ccccn2)cc(OC)c1OC	none
C[C@H](CO)N1C[C@H](C)[C@H](CN(C)C(=O)Nc2ccccc2)Oc2ccc(NC(=O)Nc3ccccc3)cc2CC1=O	none (no result: TRPM1 prom inh, LMP1 NFkB inh, Shn3 3UTR inh)
S=C(NCCc1ccccc1)Nc1cccc2cnccc12	Shn3 3UTR inh 89
C[C@H](CO)N1C[C@H](C)[C@H](CN(C)Cc2ccccc2)OCCCC[C@H](C)Oc2ccc(NC(=O)Nc3ccc(C(F)(F)F)cc3)cc2C1=O	PAX8 reporter 115 (no result: TRPM1 prom inh, LMP1 NFkB inh, Shn3 3UTR inh)
Cc1ccc(Nc2nc(-c3c(C)nc4ncccn34)cs2)cc1	none (no result: LGR2 antag, PAX8 reporter, EWS-Fli inh)
N#Cc1cnn(-c2ccccc2)c1NC(=O)CN1CCOCC1	none (no result: TRPM1 prom inh, LMP1 NFkB inh)
CN(C)P(=O)(Nc1cccc2ccccc12)Nc1cccc2ccccc12	Shn3 3UTR inh 88 (no result: TRPM1 prom inh)
COc1ccc(-c2cnc3c(c2)C(=O)N([C@@H](C)CO)C[C@H](C)[C@@H](CN(C)S(C)(=O)=O)O3)cc1	none (no result: TRPM1 prom inh, LMP1 NFkB inh, PAX8 reporter, Shn3 3UTR inh)
COc1ccc(S(=O)(=O)Nc2cccc3c2O[C@H](CN(C)S(=O)(=O)c2ccc(Cl)cc2)[C@H](C)CN([C@@H](C)CO)C3=O)cc1	none (no result: TRPM1 prom inh, LMP1 NFkB inh, Shn3 3UTR inh)
Oc1ccc(C=NNc2ccccn2)c(O)c1	LMP1 NFkB inh inconclusive, Shn3 3UTR inh 86
N/C(=N\OC(=O)/C=C/c1ccccc1Cl)c1cccnc1	none (no result: TRPM1 prom inh, LMP1 NFkB inh)
CCN1CCN(c2ccc(Nc3ccnc4ccccc34)cc2)CC1	TRPM1 prom inh 64
CC1(C)CC(N2CCCC2)=CC(=[N+]2CCCCC2)C1	none
C[C@H](CO)N1C[C@H](C)[C@@H](CN(C)C(=O)C2CCC2)Oc2cc(-c3ccc(F)cc3)ccc2S1(=O)=O	none (no result: TRPM1 prom inh, LMP1 NFkB inh, PAX8 reporter, Shn3 3UTR inh)
O=C(Nc1ccc2c(c1)nc1n2CCSC1)c1ccco1	LMP1 NFkB inh 45 (no result: LGR2 antag, PAX8 reporter, EWS-Fli inh)
COc1ccc(C(C)NC(=O)c2ccc(Br)cc2)cc1OC (configuration not stated)	PAX8 reporter 138 (no result: LGR2 antag)
O=C(Cc1csc(Nc2nc(=S)[nH]c3ccccc23)n1)N1CCN(c2cccc(Cl)c2)CC1	TRPM1 prom inh 78
O=C(N/N=C/c1ccccn1)c1cc([N+](=O)[O-])cc([N+](=O)[O-])c1	TRPM1 prom inh 67.4
COc1ccc(-c2cc3nc4n(c(=O)c3s2)CCC4)cc1	LMP1 NFkB inh 51.9, LGR2 antag 87.0, EWS-Fli inh inconclusive (no result: PAX8 reporter)
C[C@@H]1CCCCO[C@H](CN(C)Cc2ccccc2)[C@@H](C)CN([C@H](C)CO)C(=O)c2cc(NC(=O)Nc3ccc(C(F)(F)F)cc3)ccc2O1	none (no result: TRPM1 prom inh, LMP1 NFkB inh, Shn3 3UTR inh)
O=C(O)c1ccc(-c2nc(-c3ccc(Cl)cc3Cl)cs2)cc1	none
Brc1ccc(N/N=C(/N=Nc2nn[nH]n2)c2ccccc2)cc1	TRPM1 prom inh 67.0, LMP1 NFkB inh 58.3
Cc1ccccc1NC(=O)c1cccc(C(=O)Nc2ccccc2C)n1	none
CN(C)C(=O)C[C@H]1CC[C@@H]2[C@H](COC[C@@H](O)CN2Cc2ccc(C(F)(F)F)cc2)O1	none (no result: TRPM1 prom inh, LMP1 NFkB inh, Shn3 3UTR inh)
COc1ccc([Si](C)(C)[C@H]2[C@H](CCO)O[C@@]3(C(=O)N(Cc4cccc(NC(=O)[C@H](C)O)c4)c4ccccc43)[C@@H]2C)cc1	PAX8 reporter 86 (no result: TRPM1 prom inh, LMP1 NFkB inh, LGR2 antag, Shn3 3UTR inh)
C[C@H]1CN([C@@H](C)CO)C(=O)Cc2cc(NC(=O)Nc3ccccc3)ccc2O[C@@H]1CN(C)Cc1ccc(C(=O)O)cc1	none (no result: TRPM1 prom inh, LMP1 NFkB inh, Shn3 3UTR inh)
CCCN1C[C@H](C)[C@H](OC)CN(C)C(=O)c2cc(NC(=O)CC(F)(F)F)ccc2OC[C@@H]1C	none (no result: TRPM1 prom inh, LMP1 NFkB inh, Shn3 3UTR inh)
CN(Cc1ccccc1)C1=CC(=[N+]2CCCCC2)CC(C)(C)C1	TRPM1 prom inh 77, LMP1 NFkB inh 44, PAX8 reporter 74
CCNC(=O)C[C@@H]1CC[C@@H]2[C@H](COC[C@@H](O)CN2Cc2ccc(Cl)c(Cl)c2)O1	none (no result: TRPM1 prom inh, LMP1 NFkB inh, Shn3 3UTR inh)

High-throughput results (PubChem BioAssay)
